Numbering of substitutions follows the chain as printed; changes in the protein carry UniProt numbers. Whole data set: some 16,000 sequences, median “ka relative to ugcaugu” near 0.096, cut for the highest 2% near 0.35. The entries come from a sample that favours the highest values as a whole.
B1: UGACGAC (DNA:RNA)
RNA: GGGAGACCGGAAUUCAGAUUGUCCUGACGACUUAAAUCCCGUCGUAGCCACCA
DNA 1: CAATCTGAATTCCGGTCTCCC
DNA 2: TGGTGGCTACGACGGGATT
B2: GCCAGGU (DNA:RNA)
RNA: B1 RNA with U25G, G26C, A27C, C28A, A30G, C31U
DNA 1: CAATCTGAATTCCGGTCTCCC
DNA 2: TGGTGGCTACGACGGGATT
B3: UAUGCGU (DNA:RNA)
RNA: B1 RNA with G26A, A27U, C28G, G29C, A30G, C31U
DNA 1: CAATCTGAATTCCGGTCTCCC
DNA 2: TGGTGGCTACGACGGGATT
B4: GAAAGGG (DNA:RNA)
RNA: B1 RNA with U25G, G26A, C28A, A30G, C31G
DNA 1: CAATCTGAATTCCGGTCTCCC
DNA 2: TGGTGGCTACGACGGGATT
B5: GGCACGG (DNA:RNA)
RNA: B1 RNA with U25G, A27C, C28A, G29C, A30G, C31G
DNA 1: CAATCTGAATTCCGGTCTCCC
DNA 2: TGGTGGCTACGACGGGATT
B6: AUAACAC (DNA:RNA)
RNA: B1 RNA with U25A, G26U, C28A, G29C
DNA 1: CAATCTGAATTCCGGTCTCCC
DNA 2: TGGTGGCTACGACGGGATT
B7: UUAGACU (DNA:RNA)
RNA: B1 RNA with G26U, C28G, G29A, A30C, C31U
DNA 1: CAATCTGAATTCCGGTCTCCC
DNA 2: TGGTGGCTACGACGGGATT
B8: UCGAUUC (DNA:RNA)
RNA: B1 RNA with G26C, A27G, C28A, G29U, A30U
DNA 1: CAATCTGAATTCCGGTCTCCC
DNA 2: TGGTGGCTACGACGGGATT
B9: UCGUAUC (DNA:RNA)
RNA: B1 RNA with G26C, A27G, C28U, G29A, A30U
DNA 1: CAATCTGAATTCCGGTCTCCC
DNA 2: TGGTGGCTACGACGGGATT
B10: UCGAAUC (DNA:RNA)
RNA: B1 RNA with G26C, A27G, C28A, G29A, A30U
DNA 1: CAATCTGAATTCCGGTCTCCC
DNA 2: TGGTGGCTACGACGGGATT
B11: UCGAUUG (DNA:RNA)
RNA: B1 RNA with G26C, A27G, C28A, G29U, A30U, C31G
DNA 1: CAATCTGAATTCCGGTCTCCC
DNA 2: TGGTGGCTACGACGGGATT
B12: UCGAAAU (DNA:RNA)
RNA: B1 RNA with G26C, A27G, C28A, G29A, C31U
DNA 1: CAATCTGAATTCCGGTCTCCC
DNA 2: TGGTGGCTACGACGGGATT
B13: UCGAAUG (DNA:RNA)
RNA: B1 RNA with G26C, A27G, C28A, G29A, A30U, C31G
DNA 1: CAATCTGAATTCCGGTCTCCC
DNA 2: TGGTGGCTACGACGGGATT
B14: CCAUUAU (DNA:RNA)
RNA: B1 RNA with U25C, G26C, C28U, G29U, C31U
DNA 1: CAATCTGAATTCCGGTCTCCC
DNA 2: TGGTGGCTACGACGGGATT
B15: UUGGCUG (DNA:RNA)
RNA: B1 RNA with G26U, A27G, C28G, G29C, A30U, C31G
DNA 1: CAATCTGAATTCCGGTCTCCC
DNA 2: TGGTGGCTACGACGGGATT
B16: UUGGCUA (DNA:RNA)
RNA: B1 RNA with G26U, A27G, C28G, G29C, A30U, C31A
DNA 1: CAATCTGAATTCCGGTCTCCC
DNA 2: TGGTGGCTACGACGGGATT
B17: UUGGCUC (DNA:RNA)
RNA: B1 RNA with G26U, A27G, C28G, G29C, A30U
DNA 1: CAATCTGAATTCCGGTCTCCC
DNA 2: TGGTGGCTACGACGGGATT
B18: GUGGCUG (DNA:RNA)
RNA: GGGAGACCGGAAUUCAGAUUGUCCGUGGCUGUUAAAUCCCGUCGUAGCCACCA
DNA 1: CAATCTGAATTCCGGTCTCCC
DNA 2: TGGTGGCTACGACGGGATT
B19: GUGGCUC (DNA:RNA)
RNA: B18 RNA with G31C
DNA 1: CAATCTGAATTCCGGTCTCCC
DNA 2: TGGTGGCTACGACGGGATT
B20: GUGUGGC (DNA:RNA)
RNA: B18 RNA with G28U, C29G, U30G, G31C
DNA 1: CAATCTGAATTCCGGTCTCCC
DNA 2: TGGTGGCTACGACGGGATT
B21: GAACUCU (DNA:RNA)
RNA: B1 RNA with U25G, G26A, G29U, A30C, C31U
DNA 1: CAATCTGAATTCCGGTCTCCC
DNA 2: TGGTGGCTACGACGGGATT
B22: CGGUAAG (DNA:RNA)
RNA: B18 RNA with G25C, U26G, G28U, C29A, U30A
DNA 1: CAATCTGAATTCCGGTCTCCC
DNA 2: TGGTGGCTACGACGGGATT
B23: CCGGUCA (DNA:RNA)
RNA: B18 RNA with G25C, U26C, C29U, U30C, G31A
DNA 1: CAATCTGAATTCCGGTCTCCC
DNA 2: TGGTGGCTACGACGGGATT
B24: UGCGACA (DNA:RNA)
RNA: B1 RNA with A27C, C28G, G29A, A30C, C31A
DNA 1: CAATCTGAATTCCGGTCTCCC
DNA 2: TGGTGGCTACGACGGGATT
B25: UGGGGGC (DNA:RNA)
RNA: B1 RNA with A27G, C28G, A30G
DNA 1: CAATCTGAATTCCGGTCTCCC
DNA 2: TGGTGGCTACGACGGGATT
B26: UGGGCUC (DNA:RNA)
RNA: B18 RNA with G25U, U26G, G31C
DNA 1: CAATCTGAATTCCGGTCTCCC
DNA 2: TGGTGGCTACGACGGGATT
B27: CUGUGGC (DNA:RNA)
RNA: B18 RNA with G25C, G28U, C29G, U30G, G31C
DNA 1: CAATCTGAATTCCGGTCTCCC
DNA 2: TGGTGGCTACGACGGGATT
B28: UGGCUGU (DNA:RNA)
RNA: B1 RNA with A27G, G29U, A30G, C31U
DNA 1: CAATCTGAATTCCGGTCTCCC
DNA 2: TGGTGGCTACGACGGGATT
B29: CUGGCUG (DNA:RNA)
RNA: B18 RNA with G25C
DNA 1: CAATCTGAATTCCGGTCTCCC
DNA 2: TGGTGGCTACGACGGGATT
B30: UGGGCUG (DNA:RNA)
RNA: B18 RNA with G25U, U26G
DNA 1: CAATCTGAATTCCGGTCTCCC
DNA 2: TGGTGGCTACGACGGGATT
B31: GGUGCCG (DNA:RNA)
RNA: B18 RNA with U26G, G27U, U30C
DNA 1: CAATCTGAATTCCGGTCTCCC
DNA 2: TGGTGGCTACGACGGGATT

Target: T1, RBFOX1 RRM RbFoxmut (Fox-RRM*) (Homo sapiens, UniProt Q9NWB1 109-208, R118D;E147R;N151S;E152T)
T1 sequence: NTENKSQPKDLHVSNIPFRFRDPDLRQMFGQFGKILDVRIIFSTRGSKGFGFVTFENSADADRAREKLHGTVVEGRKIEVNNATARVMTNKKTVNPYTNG
Test: EMSA; HiTS-Eq, 1 nM pool, 10 min; buffer printed only for the single-RNA assays: 10 mM Tris pH 7.5, 150 mM NaCl, 3.4 mM EDTA, 0.001% NP-40, 30 C
Conditions: tags: His6 N-terminal (pET28a); label: 5' 32P
Summary of the method: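 Relative association constants, normalised to the cognate motif, were derived by comparing read counts of each RNA species with those of the control reaction. The RNA sequenced was the free fraction, separated by 8% native PAGE after a 10 min equilibration in 50 µL of 1 nM 5′-radiolabelled RNA (7 randomized nucleotides) with increasing concentrations of purified wild-type or mutant RbFox RRM.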

Row | Binder | binding signal
1 | B1 | 0.069 KA relative to UGCAUGU
2 | B2 | 0.0955 KA relative to UGCAUGU
3 | B3 | 0.108 KA relative to UGCAUGU
4 | B4 | 0.0436 KA relative to UGCAUGU
5 | B5 | 0.149 KA relative to UGCAUGU
6 | B6 | 0.0733 KA relative to UGCAUGU
7 | B7 | 0.0743 KA relative to UGCAUGU
8 | B8 | 0.115 KA relative to UGCAUGU
9 | B9 | 0.192 KA relative to UGCAUGU
10 | B10 | 0.36 KA relative to UGCAUGU
11 | B11 | 0.239 KA relative to UGCAUGU
12 | B12 | 0.0789 KA relative to UGCAUGU
13 | B13 | 1.31 KA relative to UGCAUGU
14 | B14 | 0.131 KA relative to UGCAUGU
15 | B15 | 0.435 KA relative to UGCAUGU
16 | B16 | 0.168 KA relative to UGCAUGU

Row | Binder | binding signal
17 | B17 | 0.134 KA relative to UGCAUGU
18 | B18 | 0.549 KA relative to UGCAUGU
19 | B19 | 0.125 KA relative to UGCAUGU
20 | B20 | 0.132 KA relative to UGCAUGU
21 | B21 | 0.053 KA relative to UGCAUGU
22 | B22 | 0.0872 KA relative to UGCAUGU
23 | B23 | 0.0703 KA relative to UGCAUGU
24 | B24 | 0.0626 KA relative to UGCAUGU
25 | B25 | 0.0983 KA relative to UGCAUGU
26 | B26 | 0.115 KA relative to UGCAUGU
27 | B27 | 0.102 KA relative to UGCAUGU
28 | B28 | 0.299 KA relative to UGCAUGU
29 | B29 | 0.431 KA relative to UGCAUGU
30 | B30 | 0.462 KA relative to UGCAUGU
31 | B31 | 0.128 KA relative to UGCAUGU

Reference: article PMC9911399, “Two distinct binding modes provide the RNA-binding protein RbFox with extraordinary sequence specificity”
